Experimental data published in PubChem BioAssay (Tox21).
Inconclusive results are not listed. Unmarked numbers belong to inactive results. Calls of active or inactive are those of the source. The call rests on the fitted dose curve; in most records, active means well fitted activation curve with a large enough effect in the repeat runs; inconclusive means weak or mixed curves; inactive means flat fitted curve, though single readings scatter.

Assay: A CellTox Green Cytotoxicity Assay to monitor cytotoxicity in HepG2 cells - 24 hour (AID 1224878); further: nearly all actives have a fitted effect of over 45% in size
Conditions: CellTox Green fluorescence; series mostly up to 76.8 µM; cytotoxicity: at the top concentration
Excerpt: National Center for Advancing Translational Sciences [NCATS]
NIH Chemical Genomics Center [NCGC]
U.S. Environmental Protection Agency [EPA]
National Institutes of Environmental Health Sciences [NIEHS]
National Toxicology Program [NTP]
Cell-based models are critical for drug discovery. Determining the natural cytotoxic effects resulting from test compounds is an essential research activity. A CellTox Green Cytotoxicity Assay to monitor cytotoxicity in real time of continues cell culture during 40 hours of the compound treatment was used to screen Tox21 10K library compounds in HepG2 cells. CellTox Green Cytotoxicity Assay is a nonlytic, homogeneous, biofluorescent method to measure cytotoxicity in cell culture after experimental manipulation. The assay system uses a proprietary asymmetric cyanine dye that is excluded from viable cells but preferentially stains the dead cell's DNA. […] Viable cells produce no appreciable increases in fluorescence. Therefore, the fluorescence signal produced by the binding interaction with dead cell DNA is proportional to cytotoxicity.
The mixture of HepG2 cell suspension and reagents were dispensed at 600cells/6 ul/well in 1536-well tissue culture treated black solid bottom plates using a Multidrop dispenser. After the assay plates were incubated at a 37 C/5% CO2 incubator for 5 hours, 23 nL of compounds dissolved in DMSO, positive and negative controls was transferred to the assay plate by a pintool work station. The plates were incubated at 37 C for 40 hours. The fluorescence intensity were measured at 0h, 8h, 16h, 24h, 32h and 40h time points using ViewLux plate reader during compound treatment.
On the % scale 0 is the no-effect control and ±100 the full control effect; potency means the concentration at half of the fitted maximal effect.

Compound | Potency | cytotoxicity
CCCCCCCCSCCO | 43.6 µM (active) | –
NC(=O)Nc1ccc(Cl)c(Cl)c1 | – | -12.5%
CC(CCc1ccc2c(c1)OCO2)NN (stereo not given) | – | 0.996% [at 35.3 µM]
CCOc1cc(N)c(Cl)cc1C(=O)NCC1CN(Cc2ccc(F)cc2)CCO1 (stereo not given) | – | 0.0288% [at 35.3 µM]
CC1(C)C(=O)N(Br)C(=O)N1Cl | – | -16.7%
OC/C(Br)=C(\Br)CO | – | -9.18%
CC(=O)Oc1ccc(C(=C2CCCCC2)c2ccc(OC(C)=O)cc2)cc1 | – | -16.5% [at 35.3 µM]
CO[Si](C)(OC)OC | – | 15.6%
ON(Cc1ccccc1)Cc1ccccc1 | – | 9.41%
CCCCCCCCCCOS(=O)(=O)O | – | -7.86%
Cc1cc(O)c2c(O)c3c(O)cccc3cc2c1 | – | -8.46% [at 35.3 µM]
Nc1c(I)cc(I)c(C(=O)N(CCC(=O)O)c2ccccc2)c1I | – | 3.96% [at 35.3 µM]
Nc1nc(Cl)nc2c1ncn2[C@@H]1O[C@H](CO)[C@@H](O)[C@@H]1F | – | -19.7% [at 35.3 µM]
CCCCCCCCCCCC(=O)[O][Sn]([CH2]CCC)([CH2]CCC)[O]C(=O)CCCCCCCCCCC | 19 µM (active) | –
CCCOc1ccc(S(=O)(=O)N2CCN(CC)CC2)cc1-c1nc2c(CC)n(Cc3ccccn3)nc2c(=O)[nH]1 | – | 4.52%
O=C(CCCN1CCC(O)(c2ccc(Br)cc2)CC1)c1ccc(F)cc1 | 23.9 µM (active) | –
COC(OC)(C(=O)c1ccccc1)c1ccccc1 | – | 3.3%
CCOC(=O)N1CCC(n2c(=O)[nH]c3cc(Cl)ccc32)CC1 | – | -1.35% [at 35.3 µM]
C=CC(C)(C)CC(=O)OC | – | -0.547%
CCCCCCCCCCCCCCCCBr | – | -6.35% [at 15.8 µM]

Compound | Potency | cytotoxicity
CC[C@@H]([C@H](C)O)n1ncn(-c2ccc(N3CCN(c4ccc(OC[C@@H]5CO[C@@](Cn6cncn6)(c6ccc(F)cc6F)C5)cc4)CC3)cc2)c1=O | – | 10.9% [at 35.3 µM]
COCCOC(=O)C1=C(C)NC(C)=C(C(=O)OC/C=C/c2ccccc2)C1c1cccc([N+](=O)[O-])c1 (stereo not given) | – | -15.1% [at 35.3 µM]
O=C1OCCN1/N=C/c1ccc([N+](=O)[O-])o1 | – | -13.1% [at 35.3 µM]
C[C@@H]1C[C@H]2[C@@H]3CCC4=CC(=O)C=C[C@]4(C)[C@@]3(F)[C@@H](O)C[C@]2(C)[C@@]1(O)C(=O)CO | – | -1.76%
CCCCC(=O)O[C@]1(C(=O)CO)[C@@H](C)C[C@H]2[C@@H]3CCC4=CC(=O)C=C[C@]4(C)[C@@]3(F)[C@@H](O)C[C@@]21C | – | 20.8%
CCOC(=O)/C=C/C(=O)O | – | 10.3%
CNC(=O)N(c1ccccc1)c1ccccc1 | – | 8.89%
C/C=C/C=C/CCCCCCCO | – | 7.14%
Cc1cc(O)c(C(C)C)cc1Cl | 27.5 µM (active) | –
CC1CC(O)CC(C)(C)C1 (stereo not given) | – | 9.56%
CCC(C(=O)OCCOCCN(CC)CC)c1ccccc1 (stereo not given) | – | -27.8% [at 35.3 µM]
CC(C)(C)CC(C)(C)c1ccc(OCCO)cc1 | – | 0.0897%
CCOC(=O)C(C)Oc1ccc(Oc2nc3ccc(Cl)cc3o2)cc1 (stereo not given) | – | 0.632%
CCCCCCOC(=O)C(C)C | – | -13.6%
CC1=NN(c2ccc(C(=O)O)cc2)C(=O)C1 | – | -9.99%
Cc1oncc1C(=O)Nc1ccc(C(F)(F)F)cc1 | – | 0.301% [at 35.3 µM]
COc1ccc(CCC(=O)c2c(O)cc(O[C@@H]3O[C@H](CO)[C@@H](O)[C@H](O)[C@H]3O[C@@H]3O[C@@H](C)[C@H](O)[C@@H](O)[C@H]3O)cc2O)cc1O | – | 0.482%
O=C(NCCCN1CCOCC1)c1ccc(Cl)cc1 | – | -12.6% [at 35.3 µM]
C=CC(=C)CCCC(C)(C)OC(C)=O | – | -11.8%
Nc1nccs1 | – | -1.99%
